These results are taken from PubChem BioAssay AID1259343 (VanderVen Lab, College of Veterinary Medicine, Cornell …, 2017).

About 2,900 (47%) of roughly 6,200 compounds were called active. So high a share suggests a set chosen from earlier hits. The list shows a part of the results. Unmarked numbers belong to inactive results. Cut-off read from the data, not from the text of the source: active = inhibition above about 50%; inactive = the rest.

The assay in a line: Mycobacterium tuberculosis growth inhibition, primary screen (AID 1259343). The conditions noted are these: inhibition: at 10 µM, active compounds read high; outcome: 10 uM.
The term inhibition denotes the drop in the measured response relative to a control, in per cent. As for `COc1cccc(NC(=O)N2CCN(CCCOC(c3ccc(Cl)cc3)c3ccc(Cl)cc3)CC2)c1`, the inhibition is 15.9%.
Turning to `CCCc1cc(NC)n2ncc(-c3ccccc3)c2n1`, the inhibition was -27.3%.
For `O=C(Nc1ccc(OCc2ccco2)c(Cl)c1)N1CCOCC1` the value was 79% (active); for `c1nc(Nc2ccc3c(c2)OCCO3)c2c3c(sc2n1)CCCC3`, -26.9%; for `CC(C)(C)c1ccc(CC2CCN(C(=O)CCCl)CC2)cc1`, 82% (active).
For `CC(NC(=O)c1ccc(Br)o1)c1ccc(Cl)s1` (centres undefined) the value was -46.6%.
For `CN(C)S(=O)(=O)c1ccc(COc2cccc(Cl)c2)o1` the value was 49.6%; for `C=CCc1ccccc1OCCn1cnc2ccccc21`, 57% (active).
Regarding `c1ccc(N=c2scc(-c3ccccc3)n2CC2CCCO2)cc1` (centres undefined), the inhibition was 20.4%.
For `c1ccc(-c2nnc(NC3CCCCC3)s2)cc1` the value was 28.9%; for `O=C(Nc1n[nH]c(=S)s1)c1cccs1`, 103% (active).
For `NC(=S)c1cccc(Br)c1` the value was 22.8%; for `Cc1cccc(OCc2ccc(C(N)=O)cc2)c1C`, 64.1% (active).
`CN(Cc1ccco1)C(=O)NCCc1cccc(Cl)c1`: the inhibition is 49.7%.
For `Clc1ccc2nc(Cl)c3nnnn3c2c1` the value was 102% (active); for `O=C(NC(=S)NC1CCCCCCC1)c1ccco1`, 63.9% (active); for `Cc1ccc(-c2nc(CN3CCOC(c4ccccc4)C3)cs2)o1` (centres undefined), 29.6%.
For `COCC(C)NC(=O)c1cccc(Oc2cccc(C(F)(F)F)c2)c1` (centres undefined) the value was 38.2%; for `O=c1c(Cl)c(Cl)cnn1-c1ccc(N2CCOC(c3ccccc3)C2)c(Cl)c1` (centres undefined), 16.1%.
For `CC1=CC(=O)c2c(O)cccc2C1=O` the value was 102% (active); for `Cc1ccc(CN(C)c2ccc(C(=O)O)cc2)cc1`, 51.7% (active).
In the case of `COc1ccc(-c2csc(NC3CCCC3)n2)c(OC)c1`, the inhibition was 16.6%.
For `Fc1ccc(C2C=C3Oc4ccccc4N=C3NN2)cc1` (centres undefined) the value was 92.6% (active).
For `O=C(NCCc1ccc(Cl)s1)c1ccc(Cl)o1` the value was 79.6% (active); for `Cc1cccc(CN2CCN(Cc3ccc(Cl)c(F)c3)CC2=O)c1`, 6.7%.
For `N#CC(C#N)=NNc1ccc(F)cc1` the value was 91.2% (active); for `NC(Cc1ccc(C(F)(F)F)cc1)c1csc(Nc2ncccn2)n1` (centres undefined), 29.2%.
Take `O=C(c1cc2cc(F)ccc2[nH]1)N1CCCC(CO)(Cc2cccc(Cl)c2)C1` (centres undefined): the inhibition was 68.2% (active).
The figure for `CCC(C)C(=O)Nc1nc(-c2ccc(OC)c(F)c2)cs1` (centres undefined) is 0.73%; for `O=c1cc(CSc2ccc(Cl)cc2)nc2nc[nH]n12` it is 30%; for `O=C1C=C(O)c2ccccc2C1=O` it is 53.8% (active).
For `O=C(O)c1cc2cc(Cl)sc2s1` the value was 37%; for `CC(C)C1=NOC(c2nc(C(C)c3ccccc3)no2)C1` (centres undefined), 30.4%.
The figure for `CC(C)(CNC(=O)C1Cc2cc(F)ccc2O1)C1CCCCO1` (centres undefined) is 14.4%; for `c1cc(-c2cc3ccccc3o2)cc(-n2cnnc2)c1` it is 74.5% (active); for `Cn1ccc(C(=O)NCCc2ccc(OCc3ccccc3)cc2)cc1=O` it is 65.2% (active).
For the molecule `COc1cccc(CC(=O)N2CCOC(COc3ccc(Cl)c(C)c3)C2)c1` (centres undefined), the inhibition is 4.53%.
For `COC(=O)C(C)Sc1ncnc2c1nnn2-c1ccc(F)cc1` (centres undefined) the value was 76.7% (active).
The figure for `OCCC#Cc1ccc(CN2CCCC(CO)(Cc3ccccc3)C2)cc1` (centres undefined) is 69.2% (active); for `Oc1cc(OCCN2CCN(Cc3ccc4c(c3)OCO4)CC2)ccc1-c1[nH]ncc1-c1ccccc1` it is 81.6% (active); for `CCN(CC)c1ccc(/C=C2\SC(=S)N(NC(=O)c3ccc(OC)cc3)C2=O)cc1` it is 8.8%.
For `Nc1cc(S(=O)(=O)Nc2ccc(Cl)cc2)ccc1Cl` the value was 89.1% (active).
In the case of `COc1ccc(-c2cc(C(=O)O)sc2C)cc1`, the inhibition is 67.1% (active).
For `CCc1cnc(C)nc1N1CCCC(C(=O)c2ccc(C(F)(F)F)cc2)C1` (centres undefined) the value was 51.3% (active); for `FC(F)Oc1ccc(C2C=C(c3ccccc3)Nc3nnnn32)cc1` (centres undefined), -55.4%.
For `NC(Cc1ccc(C(F)(F)F)cc1)c1csc(Nc2cc(Oc3ccccc3)ncn2)n1` (centres undefined) the value was 59.6% (active).
As to `O=C(Cn1cnc([N+](=O)[O-])n1)Nc1cc(Oc2cccc(Cl)c2)cc([N+](=O)[O-])c1`, the inhibition was -2.49%.
The figure for `CCCCN(C)S(=O)(=O)c1ccc(NC(=O)c2ccc(OC)nc2)cc1` is 88% (active); for `O=S(=O)(Nc1ccc(F)c(F)c1)c1ccc(Cl)c(Cl)c1` it is 17.1%; for `Cc1ccn2c(=O)nc(SCc3ccc(C(F)(F)F)cc3)nc2c1` it is 22.7%.
For `CCOc1ccc(Oc2ccccc2NC(C)=O)cc1` the value was 73.6% (active); for `NC(=O)C1CCN(C(=O)CCC2CCCC2)CC1`, -28.4%; for `Fc1ccc(Oc2cc(N3CCc4ccccc4C3)ncn2)cc1F`, 34.6%.
The figure for `COc1cc(NC(=O)CSc2ncnc3c2cnn3C)cc(OC)c1` is 35.5%.
Turning to `Cc1ccc(NC(=O)c2cc(C)n(C3CC3)c2C)c(C)c1`, the inhibition is 12.4%.
`CC(=NNC(=O)c1cc(C)oc1C)c1ccc2c(c1)Nc1ccccc1S2`: the inhibition was 47.6%.
For `O=C(NCc1ccncc1)c1ccc(-c2ccc(C3CCCCC3)cc2)s1` the value was 8.46%; for `CCOC(=O)C1(Cc2ccc(Cl)cc2)CCN(Cc2cccc3nonc23)CC1`, 78.1% (active); for `O=C(Nc1ccc(-n2cccn2)nc1)C1CCCC(C(F)(F)F)C1` (centres undefined), 7.71%.
For the molecule `O=C(Nc1nnc(-c2ccc3c(c2)CCCC3)o1)c1ccc([N+](=O)[O-])s1`, the inhibition was 101% (active).
For `CNC(=S)Nc1ccc(Nc2ccccc2OC)cc1` the value was 72.1% (active); for `Cc1cccc(-c2ccc(NC(=O)C3CCN(C(=O)Cn4cccn4)CC3)cc2)c1`, “inactive”.
The figure for `O=[N+]([O-])c1cc(Cl)ccc1Oc1ccc2ccccc2c1` is 77.2% (active); for `CC(NC(=O)c1cccnc1N1CCCCC1)c1ccc(C#N)cc1` (centres undefined) it is 4.4%; for `CCc1ccc(NC(=O)CSc2nc(=O)n3ccccc3n2)cc1` it is -1.93%.
For `Clc1cc(Br)ccc1Oc1ncnc2sccc12` the value was 70.4% (active); for `C=C(Br)Cn1c(C=Cc2ccccc2)nc2ccccc21`, 89.4% (active).
As to `CCCc1nc(C(=O)N2C[C@H]3CC=CC[C@H]3C2)cs1`, the inhibition is 58.6% (active).
For `C=CCSc1nnc(Nc2ccc(Oc3ccccc3)cc2)s1` the value was “inactive”; for `CN(C)c1ccc(CN(C)S(=O)(=O)Cc2ccccc2)cc1`, 30.6%; for `O=C(Nc1ccc(SCc2cccnc2)cc1)C1=COCCO1`, 61% (active).
For `Oc1ccc(Br)cc1C=Nn1cc(-c2ccccc2)[nH]c1=S` the value was 25.5%; for `Clc1ccc(-c2nc(-c3ccccn3)no2)cc1`, 79.7% (active); for `S=C(Nc1ccc2c(c1)OCO2)Nc1ccccc1Cl`, 19.5%.
As for `Cc1ccc(S(=O)(=O)N2CCC(NC(=O)C(C)Oc3ccc(Cl)cc3Cl)CC2)cc1` (centres undefined), the inhibition was 10.4%.
Turning to `c1ccc2c(c1)oc1c(NCC3CCCCC3)ncnc12`, the inhibition was 23.3%.
The figure for `CN(Cc1ccc2cccc(O)c2n1)Cc1noc(C2CCC2)n1` is 98.5% (active); for `CC(=O)NCCC(=O)Nc1ccc(Oc2ccc(C#N)cc2)c(Cl)c1` it is -2.79%.
For `CC(C)(Cc1c[nH]c2ccc(Cl)cc12)NCCOc1ccccc1OCC1CC1` the value was 46.8%; for `Cc1nn(-c2ccc(C(F)(F)F)cc2)c(C)c1[C@@H]1C=C[C@@H](NCc2ccc(N(C)C)cc2)C1`, 78.3% (active); for `Cc1cc(NC(=O)c2ccc(F)c(F)c2)n(-c2nc3c(c(=O)[nH]2)CCC3)n1`, -20.9%.
The figure for `Cc1nc2ccc(I)cn2c1C=NNc1ccc2ccccc2c1` is 60.2% (active); for `Cc1ccc(-c2csc(N)n2)cc1` it is 101% (active).
For `CC1(C)C2(Cl)C(Cl)C(Cl)C(Cl)(C(Cl)Cl)C1(Cl)C2Cl` (centres undefined), the inhibition was 65.2% (active).
For the molecule `C=CCNC(=O)Cn1c(-n2nc(C)cc2C)nc2c(c1=O)CCCC2`, the inhibition is 98% (active).
For `Cn1nc([N+](=O)[O-])nc1Oc1ccc(Br)cc1` the value was 68.9% (active).
The figure for `O=C(CSc1ncnc2c1nnn2Cc1ccc(F)cc1)N1CCCCCC1` is -40.9%.
The figure for `COc1ccnc(CS(=O)c2nc3ccc(OC(F)F)cc3[nH]2)c1OC` (centres undefined) is 100% (active).
Consider `COc1ccc(OCc2nc(C#N)c(N3CCCC3)o2)cc1`, for which the inhibition was -23.3%.
`C#CCCC(C#N)(C#N)c1ncc(-c2ccc(OC)cc2)cn1`: the inhibition is 43%.
`FC(F)Oc1ccc(-c2n[nH]c(=S)n2N=Cc2ccc3c(c2)OCCO3)cc1`: the inhibition is 85.8% (active).
For `CSc1c(C#N)c(SCC(=O)c2cc3ccccc3oc2=O)[nH]c(=O)c1C#N` the value was 83% (active); for `CC(=NNC(=S)NC(C)C)c1ccc2c(c1)Nc1ccccc1S2`, 20.4%; for `COC(=O)c1cnc(Nc2nc(C(N)Cc3ccc(Cl)cc3)cs2)nc1C(F)(F)F` (centres undefined), 85.1% (active).
The figure for `ClC1(Cl)CC1Cn1c(Cc2ccccc2)nc2ccccc21` (centres undefined) is 25.7%; for `O=C(CSc1ncnc2c1nnn2Cc1ccccc1F)OCc1ccccc1` it is -8.15%; for `CCOc1ccc(OCCOc2cccc(C(F)(F)F)c2)cc1` it is 84.9% (active).
As for `N#Cc1nc(-c2ccc(Cl)cc2)oc1NC1CC1`, the inhibition was 26.7%.
For `CN(CCOc1ccc(F)cc1)Cc1nc2cc(Cl)ccc2c(=O)[nH]1` the value was -0.34%.
